The values that follow come from PubChem BioAssay (Tox21).

Structures are written as SMILES. Inconclusive results are not listed. Activity calls are given as the source filed them. Unless noted, calls come from the whole dose curve; as a rule, active = well fitted curve in the direction sought with a large enough effect in the repeat runs; inconclusive = weak or mixed curves; inactive = no such curve, though single readings can be large; an effect the other way counts as inactive or inconclusive.

Assay [1] is described as follows: qHTS assay to identify aromatase inhibitors - cell viability counter screen (AID 743084).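 Note: cells stimulated with testosterone during compound exposure; nearly all actives have a fitted effect of over 55% in size.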 Note: potency is the fitted concentration of half-maximal effect. Background: qHTS replaces the single test concentration by a dilution series.
Assay [2] addresses Aryl hydrocarbon receptor (Homo sapiens) (UniProt P35869). Put plainly: qHTS assay to identify small molecule that activate the aryl hydrocarbon receptor (AhR) signaling pathway (AID 743085).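 Note: HG2L7.5c1 human HepG2 liver cells with stably integrated DRE-driven firefly reporter; series mostly up to about 70 µM; nearly all actives have a fitted effect of over 15% in size.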 The essentials: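 Cell line HG2L7.5c1 (human hepatoma, 20× DRE-luc). Plated, 5 h 37C, compound/DMSO added, 24 h 37C. CellTiter-Fluor 30 min 37C → fluorescence; then ONE-Glo 30 min RT → luminescence.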

Assay [3] is described as follows: qHTS assay to identify small molecule that activate the aryl hydrocarbon receptor (AhR) signaling pathway - cell viability counter screen (AID 743086).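 Note: HepG2 liver cells carrying the AhR DRE luciferase reporter; series mostly up to about 70 µM; nearly all actives have a fitted effect of over 45% in size.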 The essentials: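 HepG2-AhR-luc (HG2L7.5c1) cells, 4000/well, were preincubated 5 h at 37C, exposed to compound in qHTS format for 24 hr at 37C, then given CellTiter-Fluor for 30 min; viability was read as fluorescence in the reporter wells.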

Assay [4] in a line: qHTS assay to identify small molecule antagonists of the peroxisome proliferator-activated receptor gamma (PPARg) signaling pathway - cell viability counter screen (AID 743194). Note: nearly all actives have a fitted effect of over 55% in size. Note: potency is the fitted concentration of half-maximal effect. In short, it runs like this:
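PPARg-UAS-bla HEK293H cells were plated, rested 5 h at 37 C, then treated with compounds plus rosiglitazone (50 nM final) for 17 h at 37 C; viability was then read by CellTiter-Glo luminescence after 30 min at room temperature.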

The nature of assay [5]: qHTS assay for small molecule agonists of the antioxidant response element (ARE) signaling pathway - cell viability counter screen (AID 743203; calls by dose curve; note: nearly all actives have a fitted effect of over 55% in size). In short, it runs like this:
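Parallel cytotoxicity read-out for the ARE-bla screen: HepG2 reporter cells, 16 hrs with compounds, then CellTiter-Glo luminescence.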

The nature of assay [6]: qHTS assay for small molecule activators of the heat shock response signaling pathway - cell viability counter screen (AID 743209). Note: nearly all actives have a fitted effect of over 50% in size. The essentials: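 To flag cytotoxic compounds, HSE-bla HeLa cells plated at 1500 cells/well were dosed for 5 h at 37 C, followed by the reporter FRET read and then CellTiter-Glo, with luminescence recorded 30 min after reagent addition.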
A short description of assay [7]: qHTS assay to identify small molecule agonists of the peroxisome proliferator-activated receptor delta (PPARd) signaling pathway - cell viability counter screen (AID 743211). Note: nearly all actives have a fitted effect of over 55% in size. Note: potency is the fitted concentration of half-maximal effect. The essentials: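 HEK293H PPARd-bla, 3000 cells/well; 5 h preincubation 37C/5% CO2; cpd in DMSO, 17 h 37C; B/G FRET substrate 2 h RT; CellTiter-Glo 30 min RT, luminescence.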
Assay [8] addresses Peroxisome proliferator-activated receptor delta (Homo sapiens) (UniProt Q03181). Put plainly: qHTS assay to identify small molecule agonists of the peroxisome proliferator-activated receptor delta (PPARd) signaling pathway (AID 743212; calls by dose curve). The essentials: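 Beta-lactamase reporter read by fluorescence (LiveBLAzer B/G FRET, 2 h, room temperature). Test agents, in DMSO, incubated at 37 C with PPARd-bla HEK293H cells.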

The nature of assay [9]: qHTS assay to identify small molecule antagonists of the peroxisome proliferator-activated receptor delta (PPARd) signaling pathway - cell viability counter screen (AID 743213). Note: nearly all actives have a fitted effect of over 50% in size. Note: potency is the fitted concentration of half-maximal effect. In short, it runs like this: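 PPARd-bla HEK293H cells (3000/well) got compound plus 300 nM L165041 agonist for 17 h at 37 C. Viability in the same wells came from CellTiter-Glo luminescence after 30 min at room temperature.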

Assay [10] concerns the target Peroxisome proliferator-activated receptor delta (Homo sapiens) (UniProt Q03181). Put plainly: qHTS assay to identify small molecule antagonists of the peroxisome proliferator-activated receptor delta (PPARd) signaling pathway (AID 743215; active = well fitted inhibition curve with a large enough effect in the signal ratio in the repeat runs, not every such curve was filed as active; the % refers to the signal ratio;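 note: cells stimulated with agonist L165041 at 300 nM final during compound exposure; series mostly up to about 62 µM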). The essentials: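 Screen format: qHTS, antagonist mode. HEK293H PPARd-bla cells received compound and 300 nM L165041 (final), 17 h, 37 C. Beta-lactamase detected via FRET substrate fluorescence, 2 h, room temperature.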

The nature of assay [11]: qHTS assay to identify small molecule agonists of the farnesoid-X-receptor (FXR) signaling pathway - cell viability counter screen (AID 743218). Note: nearly all actives have a fitted effect of over 45% in size. The essentials:
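Same-well cytotoxicity check on FXR-UAS-bla HEK 293T cells: 5 h attachment, 16 h compound at 37 C, CellTiter-Glo luminescence read at room temperature after 30 min.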

Assay [12] has as its target Vitamin D3 receptor (Homo sapiens) (UniProt P11473). Put plainly: qHTS assay to identify small molecule agonists of the vitamin D receptor (VDR) signaling pathway (AID 743222; calls by dose curve). The essentials: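 Using LiveBLAzer B/G FRET detection, agonism was scored in VDR-bla cells exposed overnight (16 h, 37C) to DMSO-dissolved compounds; substrate incubation was 2 h at room temperature.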

Assay [13] has the same target. Put plainly: qHTS assay to identify small molecule antagonists of the vitamin D receptor (VDR) signaling pathway (AID 743223; active = well fitted inhibition curve with a large enough effect in the signal ratio in the repeat runs, not every such curve was filed as active; the % refers to the signal ratio). The essentials:
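Antagonist mode uses 1alpha,25-dihydroxyvitamin D3 at 3 nM final as stimulus. VDR-bla cells receive compounds in DMSO, incubate 16 h at 37C, then a beta-lactamase FRET substrate for 2 h at room temperature before fluorescence measurement.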

A short description of assay [14]: qHTS assay for small molecule agonists of the antioxidant response element (ARE) signaling pathway (AID 743202; active = well fitted activation curve with a large enough effect in the signal ratio in the repeat runs, not every such curve was filed as active; the % refers to the signal ratio; note: potency is the fitted concentration of half-maximal effect). The essentials:
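Following a 16 h, 37 C exposure of reporter HepG2 cells (ARE-driven beta-lactamase, 2,000 cells/well) to compounds, FRET substrate was applied for 2 h at room temperature and fluorescence intensity recorded.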

A short description of assay [15]: qHTS assay for small molecule activators of the heat shock response signaling pathway (AID 743210; active = well fitted activation curve with a large enough effect in the signal ratio in the repeat runs, with a control signal flat, not every such curve was filed as active; the % refers to the signal ratio; note: series mostly up to about 63 µM). In short, it runs like this: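 Heat shock element–beta-lactamase HeLa reporter cells; qHTS with compounds for 5 h at 37 C; detection by FRET substrate fluorescence after 2.5 h at RT.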
Assay [16] is described as follows: qHTS assay to identify small molecule antagonists of the farnesoid-X-receptor (FXR) signaling pathway - cell viability counter screen (AID 743221; active = well fitted cell-killing curve with a large enough effect in the repeat runs, not every such curve was filed as active; note: nearly all actives have a fitted effect of over 50% in size). The essentials:
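Luminescence from CellTiter-Glo measures cytotoxicity in GeneBLAzer FXR-UAS-bla HEK 293T cells. Cells were exposed to compounds with 50 uM chenodeoxycholic acid (final) for 16 h at 37 C, in wells also used for the reporter readout.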

Assay [17] deals with Peroxisome proliferator-activated receptor gamma (Homo sapiens) (UniProt P37231). Put plainly: qHTS assay to identify small molecule agonists of the peroxisome proliferator-activated receptor gamma (PPARg) signaling pathway (AID 743094; active = well fitted activation curve with a large enough effect in the signal ratio in the repeat runs, not every such curve was filed as active; the % refers to the signal ratio). The essentials: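 Fluorescence-based beta-lactamase readout in HEK293H PPARg UAS-bla cells after 17 h compound exposure (37C) and 1 h B/G FRET substrate incubation at room temperature.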
Chain of Peroxisome proliferator-activated receptor gamma (Homo sapiens) (P37231 whole entry, looked up): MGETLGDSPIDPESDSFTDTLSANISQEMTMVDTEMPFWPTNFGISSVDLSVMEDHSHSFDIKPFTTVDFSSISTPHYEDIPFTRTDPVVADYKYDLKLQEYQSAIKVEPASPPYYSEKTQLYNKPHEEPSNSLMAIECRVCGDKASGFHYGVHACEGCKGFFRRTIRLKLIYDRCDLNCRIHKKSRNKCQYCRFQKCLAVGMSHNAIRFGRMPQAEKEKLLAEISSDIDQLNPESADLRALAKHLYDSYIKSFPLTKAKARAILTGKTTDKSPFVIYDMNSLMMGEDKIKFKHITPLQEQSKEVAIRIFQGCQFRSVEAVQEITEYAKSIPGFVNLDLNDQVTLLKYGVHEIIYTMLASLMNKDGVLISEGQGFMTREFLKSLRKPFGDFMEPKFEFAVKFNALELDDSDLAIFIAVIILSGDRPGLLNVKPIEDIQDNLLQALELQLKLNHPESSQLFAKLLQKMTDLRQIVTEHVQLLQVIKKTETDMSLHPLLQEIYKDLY

Assay [18] deals with Bile acid receptor (Homo sapiens) (UniProt Q96RI1). Put plainly: qHTS assay to identify small molecule agonists of the farnesoid-X-receptor (FXR) signaling pathway (AID 743220; active = well fitted activation curve with a large enough effect in the signal ratio in the repeat runs, not every such curve was filed as active; the % refers to the signal ratio). In short, it runs like this: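 FXR-UAS-bla HEK 293T cells carrying a UAS-driven beta-lactamase reporter were plated for 5 h at 37C/5% CO2, then exposed to DMSO-dissolved Tox21 10K compounds for 16 h at 37C. A LiveBLAzer B/G FRET substrate was loaded for 2 h at room temperature before fluorescence reading.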
Chain of Bile acid receptor (Homo sapiens) (Q96RI1 whole entry, looked up): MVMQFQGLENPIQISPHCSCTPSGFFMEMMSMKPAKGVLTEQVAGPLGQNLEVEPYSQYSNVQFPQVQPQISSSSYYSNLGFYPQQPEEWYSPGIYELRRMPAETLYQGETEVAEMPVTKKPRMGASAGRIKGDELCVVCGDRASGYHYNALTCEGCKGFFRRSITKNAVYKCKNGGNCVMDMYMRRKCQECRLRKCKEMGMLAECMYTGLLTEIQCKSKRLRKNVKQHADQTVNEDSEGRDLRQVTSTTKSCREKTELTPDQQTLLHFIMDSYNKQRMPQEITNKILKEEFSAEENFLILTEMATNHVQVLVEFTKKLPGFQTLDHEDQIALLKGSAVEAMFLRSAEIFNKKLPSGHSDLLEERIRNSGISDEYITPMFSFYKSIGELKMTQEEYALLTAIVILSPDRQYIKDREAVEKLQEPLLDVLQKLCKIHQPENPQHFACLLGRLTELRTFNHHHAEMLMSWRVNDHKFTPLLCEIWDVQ

For assay [19] the target is unchanged. Put plainly: qHTS assay to identify small molecule antagonists of the farnesoid-X-receptor (FXR) signaling pathway (AID 743217; active = well fitted inhibition curve with a large enough effect in the signal ratio in the repeat runs, not every such curve was filed as active; the % refers to the signal ratio; note: potency is the fitted concentration of half-maximal effect). In short, it runs like this:
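Quantitative HTS, beta-lactamase reporter format: FXR-UAS-bla HEK 293T cells co-treated 16 h at 37 °C with compounds and 50 uM final chenodeoxycholic acid, then read by B/G FRET fluorescence.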

Assay [20] addresses Peroxisome proliferator-activated receptor gamma (Homo sapiens) (UniProt P37231). Put plainly: qHTS assay to identify small molecule antagonists of the peroxisome proliferator-activated receptor gamma (PPARg) signaling pathway (AID 743191; calls by dose curve; note: series mostly up to about 63 µM; nearly all actives have a fitted effect of over 30% in size). In short, it runs like this: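 GeneBLAzer PPARg UAS-bla HEK293H cells carrying a UAS-driven beta-lactamase reporter were plated at 3000 cells/well, preincubated 5 h at 37C, then given compound for 17 h at 37C; LiveBLAzer B/G FRET substrate was read after 1 h at room temperature.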

Chain of Vitamin D3 receptor (Homo sapiens) (P11473 whole entry, looked up): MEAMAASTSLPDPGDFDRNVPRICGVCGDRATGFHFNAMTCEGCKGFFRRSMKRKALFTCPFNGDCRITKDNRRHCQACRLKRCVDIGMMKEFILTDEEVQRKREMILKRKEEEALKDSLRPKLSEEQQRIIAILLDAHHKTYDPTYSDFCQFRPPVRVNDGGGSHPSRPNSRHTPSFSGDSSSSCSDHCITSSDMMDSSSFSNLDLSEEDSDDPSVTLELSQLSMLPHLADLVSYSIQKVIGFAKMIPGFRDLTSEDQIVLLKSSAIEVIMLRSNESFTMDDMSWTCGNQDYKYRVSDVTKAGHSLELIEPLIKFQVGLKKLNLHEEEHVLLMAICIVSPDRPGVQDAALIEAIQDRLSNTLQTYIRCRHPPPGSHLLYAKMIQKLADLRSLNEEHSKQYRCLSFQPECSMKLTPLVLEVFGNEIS
Chain of Aryl hydrocarbon receptor (Homo sapiens) (P35869 whole entry, looked up): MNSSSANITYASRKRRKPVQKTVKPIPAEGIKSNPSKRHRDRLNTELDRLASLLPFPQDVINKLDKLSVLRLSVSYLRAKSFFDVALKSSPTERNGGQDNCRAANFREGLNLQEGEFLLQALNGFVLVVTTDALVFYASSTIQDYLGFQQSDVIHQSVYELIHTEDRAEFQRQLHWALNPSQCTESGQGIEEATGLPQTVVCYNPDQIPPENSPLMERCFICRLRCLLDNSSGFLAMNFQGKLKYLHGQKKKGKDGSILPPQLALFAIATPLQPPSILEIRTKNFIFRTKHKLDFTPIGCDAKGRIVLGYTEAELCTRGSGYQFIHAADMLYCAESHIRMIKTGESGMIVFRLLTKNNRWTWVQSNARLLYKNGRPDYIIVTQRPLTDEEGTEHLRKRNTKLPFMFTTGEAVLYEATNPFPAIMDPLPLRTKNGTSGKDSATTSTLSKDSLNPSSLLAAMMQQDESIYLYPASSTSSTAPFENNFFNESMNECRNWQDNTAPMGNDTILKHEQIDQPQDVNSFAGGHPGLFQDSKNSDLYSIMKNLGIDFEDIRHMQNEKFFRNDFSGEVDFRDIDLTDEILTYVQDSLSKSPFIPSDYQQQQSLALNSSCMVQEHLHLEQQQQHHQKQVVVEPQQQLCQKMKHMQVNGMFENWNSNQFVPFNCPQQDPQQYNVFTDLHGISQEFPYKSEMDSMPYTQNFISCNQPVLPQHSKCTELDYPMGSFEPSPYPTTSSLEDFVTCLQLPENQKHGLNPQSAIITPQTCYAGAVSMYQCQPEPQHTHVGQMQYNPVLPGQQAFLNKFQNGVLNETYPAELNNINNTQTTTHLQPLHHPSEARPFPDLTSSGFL
Chain of Peroxisome proliferator-activated receptor delta (Homo sapiens) (Q03181 whole entry, looked up): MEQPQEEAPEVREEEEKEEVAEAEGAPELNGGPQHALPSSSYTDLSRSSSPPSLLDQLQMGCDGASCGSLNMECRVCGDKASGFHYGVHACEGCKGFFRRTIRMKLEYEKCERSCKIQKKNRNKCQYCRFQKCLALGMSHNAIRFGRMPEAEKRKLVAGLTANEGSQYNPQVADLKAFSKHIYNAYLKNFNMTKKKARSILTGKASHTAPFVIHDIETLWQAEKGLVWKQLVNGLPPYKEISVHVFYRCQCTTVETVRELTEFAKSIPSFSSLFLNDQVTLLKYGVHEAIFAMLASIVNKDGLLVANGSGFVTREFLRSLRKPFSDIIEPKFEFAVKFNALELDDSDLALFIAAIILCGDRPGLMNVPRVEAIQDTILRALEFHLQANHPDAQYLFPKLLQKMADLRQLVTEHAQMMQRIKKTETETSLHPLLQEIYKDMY

Take `c1ccc(-c2ccccn2)nc1`: the Potency entry in [1], in [2], in assay [3], in [4], in [5] and in [6] was “inactive” throughout. The Potency entry in [7], in assay [8], in [9], in assay [10], in assay [11] and in assay [12] was “inactive” each time. For the same compound, the result in assay [13] was inactive.
Regarding `CC/C=C\CCOC(=O)CC`, the Potency entry in assay [1], in assay [2], in assay [3], in assay [4], in [14] and in assay [5] was “inactive” each time. Besides, the Potency result in assay [6], in [15], in assay [7], in assay [8], in assay [9] and in [16] was “inactive” each time.
Regarding `COc1cc(C(=O)OCCCN2CCCN(CCCOC(=O)c3cc(OC)c(OC)c(OC)c3)CC2)cc(OC)c1OC`, the Potency in assay [1] is 8.41 µM (active); in [14], 11.9 µM (active). Also, the Potency result in [2], in [3], in [4], in assay [5], in assay [6] and in [15] was “inactive” in each case. Also, the Potency entry in assay [7], in assay [10], in [11], in assay [16] and in [12] was “inactive” in each case.
As to `O=C(O)c1ccco1`, the Potency entry in assay [1], in [2], in [3], in assay [17], in assay [14] and in assay [5] was “inactive” each time. Besides, the Potency entry in assay [6], in [15], in assay [7], in assay [9], in assay [11] and in assay [16] was “inactive” in each case. Moreover, in [12], the Potency result is “inactive”. In [13], the call was inactive.
Regarding `CN(Cc1ccc(C(C)(C)C)cc1)Cc1cccc2ccccc12`, the Potency entry in [1], in [2], in [3], in assay [17], in assay [14] and in assay [5] was “inactive” each time. Besides, the Potency result in [6], in assay [15], in assay [10], in [18] and in assay [12] was “inactive” throughout. In assay [9], the Potency is 23.7 µM (active). Moreover, the call in [13] was inactive.
Consider `COc1cc(Cl)ccc1Oc1ccc(Cl)cc1Cl`, for which the Potency result in assay [1], in assay [2], in [3], in assay [17], in [14] and in [5] was “inactive” throughout. Moreover, the Potency entry in [6], in assay [15], in assay [8], in [9], in assay [10] and in assay [11] was “inactive” in each case. Moreover, the Potency entry in assay [18] and in assay [12] was “inactive” in each case. Besides, the outcome in [13] was inactive.
In the case of `NCc1ccccc1Sc1ccccc1CO`, the Potency result in [1], in [2], in assay [3], in assay [17], in assay [4] and in assay [5] was “inactive” in each case. Besides, the Potency result in assay [6], in assay [15], in [16] and in [12] was “inactive” in each case. Besides, the compound was called inactive in assay [13].
`O=S(=O)(Oc1ccc(Cl)cc1)c1ccccc1`: the Potency entry in [1], in [2], in [3], in [17], in assay [14] and in [5] was “inactive” throughout. In addition, the Potency entry in assay [6], in [15], in assay [7], in assay [19], in [18] and in assay [16] was “inactive” throughout. Further, the Potency entry in assay [12] was “inactive”.
As to `CC1=CC=C(C(C)C)CC1`, the Potency result in assay [1], in assay [2], in assay [3], in [17], in assay [14] and in assay [5] was “inactive” in each case. For the same compound, the Potency result in assay [6], in [11] and in assay [16] was “inactive” throughout.
As to `C=C1C(=C/C=C2\CCC[C@]3(C)[C@@H]([C@H](C)/C=C/[C@@H](O)C4CC4)CC[C@@H]23)C[C@@H](O)C[C@@H]1O`, the Potency entry in assay [1], in assay [2], in assay [3] and in assay [18] was “inactive” throughout. Moreover, the values for the Potency in assay [4], in [14] and in [19] were 26.6 µM (active), 2.66 µM (active) and 29.8 µM (active), respectively.
Turning to `CN(C)c1ccc(C(c2ccccc2)c2ccc(N(C)C)cc2)cc1`, the Potency result in assay [1], in assay [2], in [3], in assay [4], in [14] and in assay [5] was “inactive” in each case. Moreover, the Potency result in assay [6], in [15], in assay [7], in [9], in assay [16] and in assay [12] was “inactive” throughout. The compound was classed as inactive in assay [13].
With `CCOc1ccc(O)cc1`, the Potency result in assay [1], in assay [2], in [3], in assay [20], in assay [4] and in [5] was “inactive” each time. Moreover, the Potency entry in [6], in assay [15], in assay [7], in [8], in [9] and in [10] was “inactive” each time. Moreover, the Potency entry in assay [11], in [16] and in assay [12] was “inactive” each time. Moreover, the Potency in [14] is 61.1 µM (active). In addition, the outcome in assay [13] was inactive.
Turning to `O=C1OC(CN2CCOCC2)CN1/N=C/c1ccc([N+](=O)[O-])o1` (configuration not stated), the Potency result in [1], in assay [2], in assay [3], in assay [4], in assay [5] and in assay [6] was “inactive” in each case. Further, the Potency entry in assay [7], in [8], in [9], in assay [10], in assay [11] and in [16] was “inactive” in each case. Also, the Potency entry in assay [12] is “inactive”. The Potency in assay [14] was 29.8 µM (active). Moreover, in assay [13], the compound was classed as inactive.
Turning to `CC(C)=CCC/C(C)=C/CC/C(C)=C/CO`, the Potency entry in [1], in [2], in assay [3], in assay [17], in assay [4] and in [5] was “inactive” in each case. Also, the Potency result in [9], in [10], in [11] and in assay [12] was “inactive” in each case. For the same compound, the Potency in [7] is 38.9 µM (active). In addition, the result in assay [13] was inactive.
